# Reference: PubChem BioAssay (NCI)
# This is part of a sample that, as a whole, favours compounds with a hit. Of some 79,000 tested, about 15% had one in any assay. Values without a mark were called inactive. The source made the active and inactive calls. No stated cut-off is given here; in the data, active means growth inhibition above about 70%; inactive means the rest.
# How the values were obtained:
# [1] = NCI Yeast Anticancer Drug Screen. Data for the rad50 strain (AID 155);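 further: 0% = growth of vehicle-only cultures of the same strain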; details: S. cerevisiae rad50 strain growth inhibition, active compounds read high; at 50.0 µM unless noted
# Summary of the method: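 DNA repair mutant yeast, compound exposure, growth read-out; inhibition is taken relative to vehicle.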
# [2] = NCI Yeast Anticancer Drug Screen. Data for the mec2-1 strain (AID 157); details: S. cerevisiae mec2-1 strain, active compounds read high; at 50.0 µM unless noted
# Summary of the method: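 mec2-1 yeast strain, carrying an alteration in DNA damage repair or cell cycle control, was exposed to compounds; growth inhibition was measured relative to vehicle-treated controls.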
# [3] = NCI Yeast Anticancer Drug Screen. Data for the sgs1 mgt1 strain (AID 161);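 further: 0% = growth of cultures given vehicle only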; details: S. cerevisiae sgs1 mgt1 strain, active compounds read high; at 50.0 µM unless noted
# Summary of the method: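 Compounds are added to genetically altered yeast, and growth is compared with cultures given vehicle alone to give percent inhibition.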
# [4] = NCI Yeast Anticancer Drug Screen. Data for the cln2 rad14 strain (AID 165);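 further: 0% = growth equal to vehicle treated cultures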; details: S. cerevisiae cln2 rad14 strain, active compounds read high; at 50.0 µM unless noted
# Summary of the method: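 Yeast carrying cln2 and rad14 alterations (cell cycle control and DNA damage repair) were exposed to compounds. Growth inhibition was measured against vehicle-treated controls.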
# [5] = NCI Yeast Anticancer Drug Screen. Data for the bub3 strain (AID 167); details: S. cerevisiae bub3 mutant strain, active compounds read high; at 50.0 µM unless noted
# Summary of the method: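 In this screen, a yeast mutant lacking normal mitotic checkpoint function is challenged with compound. Relative growth versus vehicle gives the inhibition value.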
# [6] = NCI Yeast Anticancer Drug Screen. Data for the mlh1 rad18 strain (AID 175); details: S. cerevisiae mlh1 rad18 strain growth inhibition, active compounds read high; at 50.0 µM unless noted
# Summary of the method: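 Growth inhibition of the yeast strain was measured after compound exposure and expressed relative to vehicle-treated controls. The strain carries defined defects in DNA damage repair.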
SMILES,growth inhibition [1],growth inhibition [2],growth inhibition [3],growth inhibition [4],growth inhibition [5],growth inhibition [6]
CN(N=O)C(=O)NCCCCCNC(=O)N(C)N=O,7.6%,12.8%,14.1%,-132%,10.5%,-4.85%
COc1cc(N(Cc2ccc3nc(OC)c(OC)nc3c2)Cc2ccc3nc(OC)c(OC)nc3c2)cc(OC)c1OC,-29.8%,-23.6%,-19.4%,-6.4%,-20.4%,-14.6%
CCOC(=O)C(=O)/C(=C/N1C(=O)CC(=O)NC1=S)C(=O)OCC,-19.6%,-47.2%,-25%,-13.9%,-34.9%,-10.6%
CCCC(C)C(=O)OC(CC)CC (configuration not stated),31.4%,1.55%,13.1%,-18.2%,5.65%,11.4%
S=c1c(-c2ccccc2)cnc2sccn12,40.9%,29.8%,8.3%,-22.6%,19.8%,18.4%
O=C1CN(CCN2CC(=O)N(CN3CCOCC3)C(=O)C2)CC(=O)N1CN1CCOCC1,9.55%,3%,2.6%,3.8%,-16.1%,83.9% (active)
O=C(O)C1Cc2c([nH]c3ccccc23)CN1 (configuration not stated),8.45%,-10.9%,11.6%,2.25%,24.1%,9.25%
CN1C(=O)C/C(=C/[N+](=O)[O-])c2ccccc21,3.5%,-1.05%,4.2%,8.05%,3.3%,-18.9%
Cn1c(O)c(N=NC(=O)Cc2c[nH]c3ccccc23)c2ccccc21,-6.95%,-3.75%,4.8%,-7.05%,-2.2%,-19.1%
O=[N+]([O-])c1ccc(CS(=O)Cc2ccccc2)cc1 (configuration not stated),10.9%,-18.6%,1.35%,0.05%,6.75%,31.7%
Cc1ccccc1N=C(N)N,4.3%,2.5%,-1.35%,-3.3%,-0.2%,-1.95%
C=CCOC(=O)C(C)OC(=O)CCC(=O)OC(C)C(=O)OCC=C (configuration not stated),5.35%,4.3%,4.35%,3.95%,6.15%,4.85%
Cc1nn(C(=O)c2ccc(Cl)cc2)c2c1C(c1ccc([N+](=O)[O-])cc1)SC(N)=N2 (configuration not stated),-14.8%,7.4%,16.4%,-16.8%,-16.1%,-4.1%
O=C1c2ccccc2C(=O)N1C/C=C/CO,11.5%,8.75%,-1.45%,7.6%,0.95%,1.15%
COc1cc2c(c(OC)c1OC)-c1ccc(OC)c(=O)cc1[C@@H](NC=O)CC2,-11%,-14.5%,-22.9%,4.15%,-8.05%,-29.8%
ClC1CCC[N-]C1.ClC1CCC[N-]C1.[Cl][Pt+2][Cl] (configuration not stated),-7.1%,4.95%,-9.7%,-28.6%,-3.6%,-3.55%
C[n+]1c(/C=C\C=C\c2ccccc2)sc2ccccc21,16.6%,2.05%,16.1%,18.1%,3%,11.2%
CCCCNC(=O)c1cc(=O)[nH]c(=O)[nH]1,1.5%,-6.55%,6.6%,5.6%,-16.1%,20.1%
Cc1c(Cl)cccc1C(=O)O,-3.15%,10.7%,3.65%,-3.15%,-10%,27.6%
CSc1nc(SC)c2ncn(C3CC(Oc4ccc(C)cc4)C(COc4ccc(C)cc4)O3)c2n1 (configuration not stated),15.8%,-5.75%,17.1%,10.3%,8.45%,-18.2%
CCN(CC)CCCNc1ncnc2c1C(c1ccccc1)c1ccccc1-2 (configuration not stated),8.5%,-14.7%,1.7%,6%,-4.85%,-6.9%

SMILES,growth inhibition [1],growth inhibition [2],growth inhibition [3],growth inhibition [4],growth inhibition [5],growth inhibition [6]
COc1ccc2c(O)c(Oc3ccccc3)c(=O)oc2c1,0.5%,5%,4.25%,30.9%,15.3%,13.1%
COc1nc(NC2OC(CO)C(O)C(O)C2O)c(I)c(=O)[nH]1 (configuration not stated),5.3%,-3.4%,2%,-6.25%,-4.75%,21.8%
CC(=O)NC(C(=O)O)C(C)C (configuration not stated),6.4%,-0.75%,-4.55%,-4.2%,0.85%,6.7%
CCN(CC)CCOC(=O)c1cc2ccccc2s1,23.2%,8.85%,13.1%,2.85%,-1.35%,10.4%
N#CCCN1CCCC(=O)NC1=O,4.4%,-14.4%,-5.35%,-37.7%,-7.4%,-15.4%
CCOC(=O)c1ccc(-c2ccc(Cl)cc2)[nH]1,-7.3%,0%,-3%,2.45%,34%,3.2%
O=C1c2ccccc2C(=Cc2cccc([N+](=O)[O-])c2)c2ccccc21,15.6%,18.4%,-6.35%,9.75%,4.2%,0.6%
CCN(CC)CCn1c2ccccc2c(=O)c2c(OC)ccc(OC)c21,54.4%,8.05%,15.8%,16.6%,16.8%,50.9%
Cn1ccn(C2CCCCC2)c1=O,3.35%,5.1%,-0.25%,-12.3%,35%,7.95%
O=C(Oc1cccc(O)c1)c1ccccc1,-7.25%,11%,-9.15%,-18.8%,19.9%,-6.1%
O=S(=O)(CCCl)c1ccc(Br)cc1,51.6%,44.6%,56.7%,18.8%,39.4%,57.5%
O=C(O)/C(Cc1cn[nH]n1)=N\O,-20.3%,-29.9%,-51.7%,-77%,-39.4%,-32%
CCOC(=O)C1SC(=Nc2ccccc2)N=C1C (configuration not stated),11.3%,-11.7%,28.1%,-4.15%,-19.6%,-4.5%
CC(=O)OC1CCC2(C)C(CCC3C2C(=O)C(OC(C)=O)C2(C)C3CC3OC4(CCC(C)CO4)C(C)C32)C1 (configuration not stated),-10.5%,-19.9%,-11.2%,3.6%,-23.9%,-6.9%
O=P(O)(O)c1ccc(-c2ccc(I)cc2)cc1,11.7%,-15.5%,7.45%,22.2%,-8.8%,13.2%
CCOC(=O)/N=N/C(C)(C)OC(C)=O,-10.5%,9.25%,-8.1%,-39.7%,-20.4%,-21.1%
CCC(=O)Nc1ccccc1Cl,3.6%,-1.1%,-15.4%,-42.6%,-1.95%,4.95%
NC(C(=O)O)c1ccc(CBr)cc1 (configuration not stated),9.5%,-12.3%,-10.2%,4.25%,-1.6%,-64.5%
COC(=O)CC1CCS(=O)(=O)C1 (configuration not stated),-6.6%,6.35%,-5.7%,-37.4%,-4.4%,0%
Cc1cccc2oc3c(c(=O)c12)CC(O)C(C)(C)O3 (configuration not stated),15.6%,-3.85%,20.7%,-7.85%,5.65%,-45%
C/C=C/C(=O)Oc1ccc[nH]c1=O,-10.9%,13.1%,4.85%,-2.15%,11.8%,-4.25%
